Screens: PubChem, Broad Institute
miR122 inh = miR-122 Renilla sensor signal increase in Huh7, primary screen, miR-122 inhibitor project, cell-based, single point, plate reader; Huh7 miR-122 Renilla luciferase sensor, 48 h; neutral wells = 0, positive control = 100; activation (reporter increase), % at 12.5 µM; 340,000 tested, 0.3% active;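 active = mean replicate activation score at least 90 and every replicate individually at or above 90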;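 note: higher luciferase means less miR-122 activity so hits act as miR-122 inhibitors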
MITF TRPM1 HTS = activators of MITF-driven TRPM1 promoter reporter, primary screen, cell-based, SK-MEL-5, luciferase, single point; SK-MEL-5 TRPM1-promoter luciferase, 24 h; % of positive control, neutral wells = 0; activation, % at 12.5 µM; 300,000 tested, 0.75% active;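 active = mean activation of at least 80% with every replicate also reaching 80%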
DYRK1A inh = rat Dyrk1A kinase inhibitors, primary screen, biochemical, single point, plate reader | Dual specificity tyrosine-phosphorylation-regulated kinase 1A (Rattus norvegicus), Q63470 | ADP-Glo luminescence, NFATc1 peptide | inhibition, % at 12.5 µM | 310,000 tested, 0.43% active
Wnt act = Wnt/beta-catenin pathway activators, primary screen, cell-based, plate reader, single point; Wnt/beta-catenin reporter cell assay, activator; activation, % at 9.35 µM; 300,000 tested, 1.2% active; in the data active = activation above about 30%, passing the limit was not always enough
INS-1E GSIS act = GLuc luminescence reporter in INS-1E cells, primary screen for activators of glucose-dependent secretion of insulin. INS-1E GLuc reporter insulin secretion, 2-3 h. activation, % at 16.6 µM. 370,000 tested, 0.61% active;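 active = lowest replicate activation of at least 40%, so every replicate reaches that level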
NSD2 HMT inh = NSD2 histone methyltransferase inhibitors, primary screen, biochemical, AlphaScreen, single concentration, set 2; Histone-lysine N-methyltransferase NSD2 (Homo sapiens), O96028; NSD2 peptide methylation, 120 min; inhibition, % at 12.5 µM; 310,000 tested, 0.54% active
Target sequence (O96028 whole entry, looked up): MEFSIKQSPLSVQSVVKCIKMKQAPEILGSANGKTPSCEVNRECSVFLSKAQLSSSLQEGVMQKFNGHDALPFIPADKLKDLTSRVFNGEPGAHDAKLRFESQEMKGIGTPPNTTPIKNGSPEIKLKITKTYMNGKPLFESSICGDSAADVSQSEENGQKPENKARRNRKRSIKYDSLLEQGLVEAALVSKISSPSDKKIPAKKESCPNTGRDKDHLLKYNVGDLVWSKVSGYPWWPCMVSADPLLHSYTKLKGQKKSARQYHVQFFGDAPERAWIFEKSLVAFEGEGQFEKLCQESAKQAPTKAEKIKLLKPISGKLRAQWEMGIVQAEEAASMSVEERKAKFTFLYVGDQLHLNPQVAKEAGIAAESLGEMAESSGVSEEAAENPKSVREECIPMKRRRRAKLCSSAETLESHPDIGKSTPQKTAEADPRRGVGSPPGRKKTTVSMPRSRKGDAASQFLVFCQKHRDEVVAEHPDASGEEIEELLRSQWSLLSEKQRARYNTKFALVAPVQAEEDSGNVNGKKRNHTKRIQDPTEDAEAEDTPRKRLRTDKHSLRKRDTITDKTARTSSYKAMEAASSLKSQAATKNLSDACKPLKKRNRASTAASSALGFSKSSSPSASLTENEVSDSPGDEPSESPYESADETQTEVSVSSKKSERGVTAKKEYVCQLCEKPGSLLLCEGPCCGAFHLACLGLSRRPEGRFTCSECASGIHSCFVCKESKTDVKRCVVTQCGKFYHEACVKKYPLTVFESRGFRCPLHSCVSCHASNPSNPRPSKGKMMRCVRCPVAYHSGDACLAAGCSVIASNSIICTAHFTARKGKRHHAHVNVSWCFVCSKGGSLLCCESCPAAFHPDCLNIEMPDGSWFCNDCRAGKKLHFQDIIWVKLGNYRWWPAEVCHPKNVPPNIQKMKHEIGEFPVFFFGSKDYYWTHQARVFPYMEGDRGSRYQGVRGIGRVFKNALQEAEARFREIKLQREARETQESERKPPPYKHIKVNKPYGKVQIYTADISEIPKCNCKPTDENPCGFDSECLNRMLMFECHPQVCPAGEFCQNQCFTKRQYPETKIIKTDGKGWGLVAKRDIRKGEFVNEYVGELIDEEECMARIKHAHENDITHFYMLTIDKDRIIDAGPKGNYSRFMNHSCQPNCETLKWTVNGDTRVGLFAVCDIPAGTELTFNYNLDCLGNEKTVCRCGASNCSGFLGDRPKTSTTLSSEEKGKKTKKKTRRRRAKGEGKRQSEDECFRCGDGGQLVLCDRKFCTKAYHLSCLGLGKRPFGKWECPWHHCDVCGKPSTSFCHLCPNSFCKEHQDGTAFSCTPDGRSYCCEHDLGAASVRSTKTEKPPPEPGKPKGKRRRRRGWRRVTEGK
Of the large screens only hits and unclear results are named; the others gave an inactive call; [ ] = remark or other dose. Shown are actives, neighbours in structure and some others; about 2.4% of the full set was active somewhere. Cut-off read from the data, not from the text of the source, unless noted: active = inhibition above about 50%; inactive = the rest.

Cc1ccc(OCc2cc(C(=O)N(C)CC3CCOCC3)no2)cc1C	MITF TRPM1 HTS 95.9
COc1cccc(OCc2nc3c4cnn(-c5ccccc5)c4ncn3n2)c1	INS-1E GSIS act 57.2 (no result: Wnt act)
COc1ccccc1/C=C/C=N/NC(=O)c1ccccn1	MITF TRPM1 HTS 97 (no result: miR122 inh, INS-1E GSIS act)
CC(=O)N(C)C[C@H]1Oc2cc(C#CC(C)C)ccc2S(=O)(=O)N([C@@H](C)CO)C[C@@H]1C	none (no result: MITF TRPM1 HTS, DYRK1A inh, Wnt act, NSD2 HMT inh)
O=C(Nc1nccs1)c1cc(N2CCOCC2)nc2ccccc12	INS-1E GSIS act 46 (no result: Wnt act)
CNC(=O)C[C@@H]1CC[C@H]2[C@H](COc3ccc(NC(=O)Nc4cccc(Cl)c4)cc3C(=O)N2C)O1	none (no result: MITF TRPM1 HTS, DYRK1A inh, Wnt act, NSD2 HMT inh)
COc1ccc(S(=O)(=O)Nc2ccc3c(c2)C(=O)N([C@@H](C)CO)C[C@H](C)[C@H](CN(C)S(=O)(=O)c2ccc(C)cc2)O3)cc1	none (no result: MITF TRPM1 HTS, DYRK1A inh, Wnt act, NSD2 HMT inh)
COc1ccc2c3c(n(C)c2c1)[C@H](CO)N(Cc1ccc2c(c1)OCO2)CC31CN(C(=O)c2ccc3c(c2)OCO3)C1	none (no result: miR122 inh, MITF TRPM1 HTS, DYRK1A inh, Wnt act, NSD2 HMT inh)
CC1(C)N([O-])C(c2cccs2)=C[N+]1=O	miR122 inh 103.0 (no result: MITF TRPM1 HTS, Wnt act, INS-1E GSIS act)
C[C@@H]1CCCCO[C@H](CN(C)C(=O)Nc2ccc(F)cc2)[C@H](C)CN([C@@H](C)CO)C(=O)c2cc(NS(=O)(=O)c3ccc(Cl)cc3)ccc2O1	none (no result: MITF TRPM1 HTS, DYRK1A inh, Wnt act, NSD2 HMT inh)
O=C(COc1ncnc2ccccc12)c1ccc2c(c1)OCCO2	none (no result: INS-1E GSIS act)
C[C@H]1CCCCO[C@H](CN(C)S(=O)(=O)c2cn(C)cn2)[C@@H](C)CN([C@@H](C)CO)C(=O)c2cc(NC(=O)Nc3ccc4c(c3)OCO4)ccc2O1	none (no result: MITF TRPM1 HTS, DYRK1A inh, Wnt act, NSD2 HMT inh)
O=C(N1CCOCC1)N1CCN(c2ccccn2)CC1	INS-1E GSIS act 46 (no result: Wnt act)
COc1ccc(S(=O)(=O)N(C)C[C@H]2Oc3c(NC(=O)C4CCCCC4)cccc3C(=O)N([C@@H](C)CO)C[C@@H]2C)cc1	none (no result: MITF TRPM1 HTS, DYRK1A inh, Wnt act, NSD2 HMT inh)
CCNCc1cc(Br)c(OCC(=O)Nc2ccccc2)c(OC)c1	none (no result: MITF TRPM1 HTS, Wnt act, INS-1E GSIS act)
Cn1c(=O)n(C)c2cc(NS(=O)(=O)c3ccc4c(c3)CCCC4)ccc21	none (no result: miR122 inh, Wnt act, INS-1E GSIS act)
CCN(CC)c1ccc(/C=N\NC(N)=O)cc1	none
COCCNc1ncnc2c1cnn2-c1ccc(Cl)cc1	none (no result: MITF TRPM1 HTS, Wnt act, INS-1E GSIS act)
O=C(O)c1ccccc1/C=N/NC(=O)C1CCCCC1	none (no result: NSD2 HMT inh)
O=C(/C=C/c1ccco1)NC(=S)Nc1cccc(-c2nc3ccccc3o2)c1	miR122 inh 130 (no result: Wnt act, INS-1E GSIS act)
O=C(COC(=O)CCC(=O)c1cccs1)NCc1ccc(Cl)cc1	none
C[C@@H]1CN([C@@H](C)CO)C(=O)Cc2cc(NC(=O)CCCCCC(=O)Nc3ccccc3N)ccc2O[C@H]1CN(C)S(=O)(=O)c1cccs1	none (no result: MITF TRPM1 HTS, DYRK1A inh, Wnt act, NSD2 HMT inh)
Cn1c(CNc2ccc(Br)cc2)nc2ccccc21	MITF TRPM1 HTS inconclusive, Wnt act 40 (no result: miR122 inh)
Cc1cc(C)c(NC(=S)NC(=O)c2ccccc2)cc1C	Wnt act 34 (no result: miR122 inh, MITF TRPM1 HTS, DYRK1A inh, INS-1E GSIS act)
COc1ccc(N/C(C)=C/C(=O)c2ccccc2)cc1	MITF TRPM1 HTS 120
CC1(C)C2([N+](=O)[O-])CN3CC1([N+](=O)[O-])CN(C2)C3c1ccccc1 (stereo not drawn)	INS-1E GSIS act 56 (no result: miR122 inh, Wnt act, NSD2 HMT inh)
COc1cc(OC)c2c(-c3ccccc3)cc(C3CCCCC3)nc2c1	INS-1E GSIS act 42 (no result: DYRK1A inh, NSD2 HMT inh)
COc1ccc(C2=Nn3c(nnc3-c3ccccc3OC)SC2)cc1OCC1CC1	INS-1E GSIS act 49.8 (no result: NSD2 HMT inh)
Cc1ccc(OCc2cc(C(=O)NCC(C)(C)N3CCOCC3)no2)cc1C	MITF TRPM1 HTS 121.2, Wnt act 46.6 (no result: miR122 inh)
O=C(C1CCC1)N1CC(=O)N2[C@H](CO)[C@@H](c3ccc(-c4ccccc4F)cc3)[C@@H]2C1	none (no result: miR122 inh, MITF TRPM1 HTS, DYRK1A inh, Wnt act, NSD2 HMT inh)
C[C@@H]1CN([C@H](C)CO)C(=O)c2cc(NC(=O)Nc3cccc4ccccc34)ccc2O[C@H]1CN(C)Cc1ccncc1	none (no result: MITF TRPM1 HTS, DYRK1A inh, Wnt act, NSD2 HMT inh)
C/C(=N\NC(=O)c1cc(-c2cccs2)nc2ccccc12)c1ccccn1	miR122 inh 151
COC(=O)C1=C(C)N(Cc2ccc(C(F)(F)F)cc2)C(=NCc2ccccc2C(F)(F)F)NC1c1ccc(Cl)cc1 (stereo not drawn)	INS-1E GSIS act 49 (no result: miR122 inh, MITF TRPM1 HTS, DYRK1A inh)
Cc1cccc(NC(=S)N/N=C/C(C)c2ccccc2)c1C (stereo not drawn)	Wnt act 33.8 (no result: miR122 inh)
